# Experimental data as given in PubChem BioAssay AID1159580 (chemical genetic matrix, 2015).
# The campaign covered roughly 5,500 compounds. About 2,000 (36%) were called active. Inconclusive results (about 18%) are left out. The list shows a part of the results. Values without a mark were called inactive. Cut-off read from the data, not from the text of the source: active = normalized growth mostly below about 0.91 (no sharp cut-off); inconclusive = no clear call, values can overlap the other calls; inactive = mostly above about 0.92.
# Assay: chemical genetic growth profiling, strain panel (AID 1159580);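 note: tested at 20 µM; growth read once vehicle control cultures reached saturation at 30 °C; 1 = growth at the plate median or of vehicle wells; lower values mean less growth of the strain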
# Conditions: S. cerevisiae deletion strains, growth OD
compound,measurement,setting,value
O=c1[nH][nH]c(=O)n1CCCc1cc2cccc3ccc4cccc1c4c32,normalized growth,"locus YAR019C, strain CDC15, stronger effect = lower value",1
same,normalized growth,"locus YBL105C, strain PKC1, stronger effect = lower value",0.987
same,normalized growth,"locus YBR135W, strain CKS1, stronger effect = lower value",0.998
same,normalized growth,"locus YBR136W, strain MEC1, stronger effect = lower value",0.988
same,normalized growth,"locus YBR160W, strain CDC28, stronger effect = lower value",0.994
same,normalized growth,"locus YDL017W, strain CDC7, stronger effect = lower value",0.994
same,normalized growth,"locus YDL028C, strain MPS1, stronger effect = lower value",0.992
same,normalized growth,"locus YDL101C, strain DUN1, stronger effect = lower value",0.984
same,normalized growth,"locus YDL108W, strain KIN28, stronger effect = lower value",0.988
same,normalized growth,"locus YDL132W, strain cdc53, stronger effect = lower value",0.99
same,normalized growth,"locus YDL214C, strain PRR2, stronger effect = lower value",0.968
same,normalized growth,"locus YDR052C, strain DBF4, stronger effect = lower value",0.991
same,normalized growth,"locus YDR054C, strain cdc34, stronger effect = lower value",0.994
same,normalized growth,"locus YDR226W, strain ADK1, stronger effect = lower value",0.995
same,normalized growth,"locus YDR477W, strain SNF1, stronger effect = lower value",0.979
same,normalized growth,"locus YER123W, strain YCK3, stronger effect = lower value",0.949
same,normalized growth,"locus YER133W, strain GLC7, stronger effect = lower value",0.97
same,normalized growth,"locus YFL009W, strain cdc4, stronger effect = lower value",0.994
same,normalized growth,"locus YFL029C, strain CAK1, stronger effect = lower value",0.999
same,normalized growth,"locus YFR003C, strain YPI1, stronger effect = lower value",0.981
same,normalized growth,"locus YFR019W, strain FAB1, stronger effect = lower value",0.935
same,normalized growth,"locus YFR028C, strain CDC14, stronger effect = lower value",0.987
same,normalized growth,"locus YGR040W, strain KSS1, stronger effect = lower value",0.95
same,normalized growth,"locus YGR052W, strain FMP48, stronger effect = lower value",0.936
same,normalized growth,"locus YGR092W, strain DBF2, stronger effect = lower value",0.9
same,normalized growth,"locus YHR030C, strain SLT2, stronger effect = lower value",1.02
same,normalized growth,"locus YHR079C, strain IRE1, stronger effect = lower value",1
same,normalized growth,"locus YHR082C, strain KSP1, stronger effect = lower value",0.986
same,normalized growth,"locus YHR205W, strain SCH9, stronger effect = lower value",0.915
same,normalized growth,"locus YIL147C, strain SLN1, stronger effect = lower value",0.983
same,normalized growth,"locus YJL095W, strain BCK1, stronger effect = lower value",0.873
same,normalized growth,"locus YJL128C, strain PBS2, stronger effect = lower value",0.952
same,normalized growth,"locus YJL157C, strain FAR1, stronger effect = lower value",0.99
same,normalized growth,"locus YJR016C, strain ILV3, stronger effect = lower value",0.997
same,normalized growth,"locus YJR066W, strain TOR1 (second series), stronger effect = lower value",0.927
same,normalized growth,"locus YJR066W, strain TOR1, stronger effect = lower value",0.964
same,normalized growth,"locus YKL048C, strain ELM1, stronger effect = lower value",0.956
same,normalized growth,"locus YKL067W, strain YNK1, stronger effect = lower value",0.971
same,normalized growth,"locus YKL101W, strain HSL1, stronger effect = lower value",0.937
same,normalized growth,"locus YKL193C, strain SDS22, stronger effect = lower value",0.992
same,normalized growth,"locus YKL203C, strain TOR2, stronger effect = lower value",0.985
same,normalized growth,"locus YLR113W, strain HOG1, stronger effect = lower value",0.922
same,normalized growth,"locus YLR133W, strain CKI1, stronger effect = lower value",0.952
same,normalized growth,"locus YLR403W, strain SFP1, stronger effect = lower value",0.908
same,normalized growth,"locus YML070W, strain DAK1, stronger effect = lower value",0.942
same,normalized growth,"locus YMR001C, strain CDC5, stronger effect = lower value",0.992
same,normalized growth,"locus YMR205C, strain PFK2 (second series), stronger effect = lower value",0.973
same,normalized growth,"locus YMR277W, strain FCP1, stronger effect = lower value",0.989
same,normalized growth,"locus YNL006W, strain LST8, stronger effect = lower value",0.993
same,normalized growth,"locus YNL020C, strain ARK1, stronger effect = lower value",0.968
same,normalized growth,"locus YNL161W, strain CBK1, stronger effect = lower value",0.993
same,normalized growth,"locus YNL183C, strain NPR1, stronger effect = lower value",0.911
same,normalized growth,"locus YNL207W, strain RIO2, stronger effect = lower value",0.995
same,normalized growth,"locus YNL222W, strain SSU72, stronger effect = lower value",0.996
same,normalized growth,"locus YNL307C, strain MCK1 (second series), stronger effect = lower value",0.909
same,normalized growth,"locus YOL078W, strain AVO1, stronger effect = lower value",0.993
same,normalized growth,"locus YOL136C, strain PFK27, stronger effect = lower value",0.94
same,normalized growth,"locus YOR061W, strain CKA2, stronger effect = lower value",0.975
same,normalized growth,"locus YOR119C, strain RIO1, stronger effect = lower value",0.993
same,normalized growth,"locus YOR231W, strain MKK1, stronger effect = lower value",0.972
same,normalized growth,"locus YOR329C, strain SCD5, stronger effect = lower value",0.991
same,normalized growth,"locus YPL031C, strain PHO85, stronger effect = lower value",0.961
same,normalized growth,"locus YPL153C, strain RAD53, stronger effect = lower value",0.963
same,normalized growth,"locus YPL204W, strain HRR25, stronger effect = lower value",0.941
same,normalized growth,"locus YPL209C, strain IPL1, stronger effect = lower value",0.988
same,normalized growth,"locus YPL256C, strain CLN2, stronger effect = lower value",1.08
same,normalized growth,"locus YPR025C, strain CCL1, stronger effect = lower value",0.998
same,normalized growth,"locus YPR106W, strain ISR1, stronger effect = lower value",0.985
same,normalized growth,"locus YPR111W, strain DBF20, stronger effect = lower value",0.973
same,normalized growth,"strain NNK1, stronger effect = lower value",0.991
same,normalized growth,"strain TSCII, stronger effect = lower value",0.994
C=CCSSSCC=C,normalized growth,"locus YAL021C, strain ccr4, stronger effect = lower value",0.962
same,normalized growth,"locus YAL026C, strain drs2, stronger effect = lower value",0.97
same,normalized growth,"locus YAL030W, strain snc1, stronger effect = lower value",0.989
same,normalized growth,"locus YBL061C, strain skt5, stronger effect = lower value",1
same,normalized growth,"locus YBR009C, strain hhf1, stronger effect = lower value",0.957
same,normalized growth,"locus YBR023C, strain chs3, stronger effect = lower value",0.986
same,normalized growth,"locus YBR171W, strain sec66, stronger effect = lower value",0.994
same,normalized growth,"locus YBR231C, strain swc5, stronger effect = lower value",0.974
same,normalized growth,"locus YBR279W, strain paf1, stronger effect = lower value",0.991
same,normalized growth,"locus YCL011C, strain gbp2, stronger effect = lower value",0.984
same,normalized growth,"locus YCL016C, strain dcc1, stronger effect = lower value",1
same,normalized growth,"locus YCL061C, strain MRC1, stronger effect = lower value",0.98
same,normalized growth,"locus YCL069W, strain vba3, stronger effect = lower value",0.973
same,normalized growth,"locus YCR088W, strain abp1, stronger effect = lower value",0.984
same,normalized growth,"locus YDL005C, strain med2, stronger effect = lower value",0.97
same,normalized growth,"locus YDL040C, strain nat1, stronger effect = lower value",0.987
same,normalized growth,"locus YDR001C, strain nth1, stronger effect = lower value",0.988
same,normalized growth,"locus YDR069C, strain doa4, stronger effect = lower value",0.965
same,normalized growth,"locus YDR137W, strain rgp1, stronger effect = lower value",0.984
same,normalized growth,"locus YDR159W, strain sac3, stronger effect = lower value",0.937
same,normalized growth,"locus YDR195W, strain ref2",0.944
same,normalized growth,"locus YDR297W, strain sur2, stronger effect = lower value",0.989
same,normalized growth,"locus YDR334W, strain swr1, stronger effect = lower value",0.966
same,normalized growth,"locus YDR335W, strain msn5, stronger effect = lower value",0.986
same,normalized growth,"locus YDR392W, strain spt3, stronger effect = lower value",0.782
same,normalized growth,"locus YEL003W, strain gim4, stronger effect = lower value",0.98
same,normalized growth,"locus YEL037C, strain rad23, stronger effect = lower value",0.958
same,normalized growth,"locus YEL061C, strain CIN8 (second series), stronger effect = lower value",0.979
same,normalized growth,"locus YER015W, strain faa2, stronger effect = lower value",0.976
same,normalized growth,"locus YER016W, strain bim1, stronger effect = lower value",0.992
same,normalized growth,"locus YER111C, strain swi4, stronger effect = lower value",0.991
same,normalized growth,"locus YER155C, strain BEM2 (second series), stronger effect = lower value",0.765 (active)
same,normalized growth,"locus YFR010W, strain ubp6, stronger effect = lower value",0.956
same,normalized growth,"locus YGL167C, strain pmr1, stronger effect = lower value",0.983
same,normalized growth,"locus YGL173C, strain kem1, stronger effect = lower value",0.988
same,normalized growth,"locus YGL227W, strain vid30, stronger effect = lower value",0.995
same,normalized growth,"locus YGL240W, strain doc1, stronger effect = lower value",0.944
same,normalized growth,"locus YGL253W, strain hxk2, stronger effect = lower value",0.987
same,normalized growth,"locus YHR013C, strain ard1, stronger effect = lower value",0.937
same,normalized growth,"locus YHR027C, strain rpn1, stronger effect = lower value",1
same,normalized growth,"locus YHR142W, strain chs7, stronger effect = lower value",0.981
same,normalized growth,"locus YJL092W, strain hpr5, stronger effect = lower value",0.966
same,normalized growth,"locus YJL095W, strain BCK1 (second series), stronger effect = lower value",0.991
same,normalized growth,"locus YJL115W, strain asf1, stronger effect = lower value",0.975
same,normalized growth,"locus YJL129C, strain trk1, stronger effect = lower value",0.958
same,normalized growth,"locus YJL154C, strain vps35, stronger effect = lower value",0.979
same,normalized growth,"locus YJL164C, strain tpk1, stronger effect = lower value",0.974
same,normalized growth,"locus YJL166W, strain qcr8, stronger effect = lower value",0.976
same,normalized growth,"locus YJL187C, strain SWE1, stronger effect = lower value",0.984
same,normalized growth,"locus YKL160W, strain elf1, stronger effect = lower value",0.995
same,normalized growth,"locus YKR026C, strain gcn3, stronger effect = lower value",0.978
same,normalized growth,"locus YKR091W, strain srl3, stronger effect = lower value",0.983
same,normalized growth,"locus YLL001W, strain dnm1, stronger effect = lower value",0.994
same,normalized growth,"locus YLL026W, stronger effect = lower value",0.991
same,normalized growth,"locus YLL041C, strain sdh2, stronger effect = lower value",0.982
same,normalized growth,"locus YLR027C, strain aat2, stronger effect = lower value",0.972
same,normalized growth,"locus YLR221C, strain rsa3, stronger effect = lower value",0.992
same,normalized growth,"locus YLR258W, strain gsy2, stronger effect = lower value",0.999
same,normalized growth,"locus YLR262C, strain YPT6 (second series), stronger effect = lower value",0.995
same,normalized growth,"locus YLR320W, strain mms22, stronger effect = lower value",0.967
same,normalized growth,"locus YLR342W, strain FKS1, stronger effect = lower value",0.98
same,normalized growth,"locus YLR357W, strain rsc2, stronger effect = lower value",0.891
same,normalized growth,"locus YLR370C, strain arc18, stronger effect = lower value",0.978
same,normalized growth,"locus YLR384C, strain iki3, stronger effect = lower value",1.01
same,normalized growth,"locus YML120C, strain ndi1, stronger effect = lower value",0.974
same,normalized growth,"locus YMR058W, strain fet3, stronger effect = lower value",0.975
same,normalized growth,"locus YMR125W, strain sto1, stronger effect = lower value",0.946
same,normalized growth,"locus YMR129W, stronger effect = lower value",0.98
same,normalized growth,"locus YMR205C, strain PFK2, stronger effect = lower value",0.967
same,normalized growth,"locus YMR231W, strain pep5, stronger effect = lower value",0.978
same,normalized growth,"locus YNL071W, strain lat1, stronger effect = lower value",0.847 (active)
same,normalized growth,"locus YNL209W, strain ssb2, stronger effect = lower value",0.992
same,normalized growth,"locus YNL248C, strain rpa49, stronger effect = lower value",0.877 (active)
same,normalized growth,"locus YNL322C, strain KRE1 (second series), stronger effect = lower value",0.974
same,normalized growth,"locus YNR049C, strain mso1, stronger effect = lower value",0.98
same,normalized growth,"locus YOR001W, strain rrp6, stronger effect = lower value",0.96
same,normalized growth,"locus YOR070C, strain gyp1, stronger effect = lower value",0.992
same,normalized growth,"locus YOR080W, strain dia2, stronger effect = lower value",0.972
same,normalized growth,"locus YOR083W, strain WHI5, stronger effect = lower value",1
same,normalized growth,"locus YOR106W, strain vam3, stronger effect = lower value",0.949
same,normalized growth,"locus YOR265W, strain rbl2, stronger effect = lower value",0.984
same,normalized growth,"locus YOR270C, strain vph1, stronger effect = lower value",0.941
same,normalized growth,"locus YOR290C, strain snf2, stronger effect = lower value",0.964
same,normalized growth,"locus YPL051W, strain arl3, stronger effect = lower value",0.979
same,normalized growth,"locus YPL078C, strain atp4, stronger effect = lower value",0.988
same,normalized growth,"locus YPL106C, strain sse1, stronger effect = lower value",0.976
same,normalized growth,"locus YPL240C, strain hsp82, stronger effect = lower value",0.995
